From PubChem BioAssay (Tox21)
“And” between values parts separate entries of the source, which are not always exact repeats. Equal entries are not always repeated. Inconclusive results are not listed. A call without a number means that no potency is given here. Where a structure was tested more than once in an assay, its records may differ in their call. The source made the active and inactive calls. Unless noted, calls follow the shape of the dose curve; as a rule, active = well fitted cell-killing curve with a large enough effect in the repeat runs; inconclusive = weak or mixed curves, or effect the other way; inactive = no such curve, though single readings can be large or run the other way.

System: not listed separately
Assay: qHTS assay to identify small molecule agonists of the farnesoid-X-receptor (FXR) signaling pathway - cell viability counter screen (AID 743218); also: nearly all actives have a fitted effect of over 45% in size; also: potency is read from the fitted curve at half-maximal effect
Details: FXR-bla HEK293T viability, CellTiter-Glo luminescence, 16 h; series mostly up to 62.6 µM; viability change, negative = cytotoxic: at the top concentration
In short: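 Readout: CellTiter-Glo luminescence, 30 min RT, multiplexed after the FXR-bla FRET reading. HEK 293T FXR-UAS-bla cells received compound 5 h post-plating and were incubated 16 h at 37 C.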
With OC(CCl)CCl the Potency was “inactive”.
For CN(C)CCC=C1c2ccccc2CCc2ccccc21, the Potency was 49 µM (active) and 19.5 µM (active).
With CCCCOCCOCCOCCO the “viability change, negative = cytotoxic” value was 5.69% (inactive).
In the case of CCC(C)(O)CCCC(C)C (configuration not stated), the Potency is reported as “inactive”.
In the case of O=P(O)(O)O, the “viability change, negative = cytotoxic” value is reported as -16.3% (inactive).
In the case of CCCCNS(=O)(=O)c1ccccc1, the Potency is reported as “inactive”.
With Cc1[nH]c(=O)c(C#N)cc1-c1ccncc1 the “viability change, negative = cytotoxic” value was 0.764% (inactive).
In the case of CNCCCC12CCC(c3ccccc31)c1ccccc12, the Potency is reported as 19.5 µM (active) and inactive.
For Cc1cccc(C(=O)O)c1, the Potency was “inactive”.
In the case of Nc1ncn([C@@H]2O[C@H](CO)[C@@H](O)[C@H]2O)c(=O)n1, the Potency is reported as “inactive”.
With Nc1ncnc2nc[nH]c12 the “viability change, negative = cytotoxic” value was 2.52% (inactive).
For CC(C(=O)O)c1cccc(C(=O)c2ccccc2)c1 (configuration not stated), the “viability change, negative = cytotoxic” value was -17.1% (inactive).
In the case of Cc1c(C(N)=O)cc([N+](=O)[O-])cc1[N+](=O)[O-], the Potency is reported as “inactive”.
In the case of CC(C)OC=O, the “viability change, negative = cytotoxic” value is reported as -1.43% [at 81.1 µM] (inactive).
In the case of O=[N+]([O-])c1ccc2c(c1)Cc1ccccc1-2, the Potency is reported as “inactive”.
With Cc1c(OCC(F)(F)F)ccnc1CS(=O)c1nc2ccccc2[nH]1 (configuration not stated) the “viability change, negative = cytotoxic” value was 7.2% (inactive).
With c1ccc2c(c1)c1cccc3ccc4cccc2c4c31 the “viability change, negative = cytotoxic” value was -21% (inactive).
For C[C@]12CC[C@H]3[C@@H](CCC4=CC(=O)CC[C@@]43C)[C@@H]1CC[C@@H]2C(=O)CO, the “viability change, negative = cytotoxic” value was 10.1% (inactive).
In the case of COC(C)COC(C)COC(C)CO (configuration not stated), the Potency is reported as “inactive”.
For CC(C)Oc1ccc2c(=O)c(-c3ccccc3)coc2c1, the Potency was “inactive”.
With C=C(C)C(=O)OCCOC(=O)C(=C)C the “viability change, negative = cytotoxic” value was -0.887% [at 81.1 µM] (inactive).
In the case of Clc1nc(Cl)c(Cl)c(Cl)c1Cl, the Potency is reported as “inactive”.
For C[C@]12CCC(=O)C=C1CC[C@@H]1[C@@H]2C(=O)C[C@@]2(C)[C@H]1CC[C@]2(O)C(=O)CO, the Potency was “inactive”.
With CN1C(C(=O)Nc2ccccn2)=C(O)c2ccccc2S1(=O)=O the Potency was “inactive”.
For Cc1ccc(C(=O)c2cc(O)c(O)c([N+](=O)[O-])c2)cc1, the “viability change, negative = cytotoxic” value was 2.6% (inactive).
With CC(C)CC(C)(O)C#CC(C)(O)CC(C)C (configuration not stated) the Potency was “inactive”.

Target: Bile acid receptor (Homo sapiens) (UniProt Q96RI1)
Sequence (Q96RI1 whole entry, looked up): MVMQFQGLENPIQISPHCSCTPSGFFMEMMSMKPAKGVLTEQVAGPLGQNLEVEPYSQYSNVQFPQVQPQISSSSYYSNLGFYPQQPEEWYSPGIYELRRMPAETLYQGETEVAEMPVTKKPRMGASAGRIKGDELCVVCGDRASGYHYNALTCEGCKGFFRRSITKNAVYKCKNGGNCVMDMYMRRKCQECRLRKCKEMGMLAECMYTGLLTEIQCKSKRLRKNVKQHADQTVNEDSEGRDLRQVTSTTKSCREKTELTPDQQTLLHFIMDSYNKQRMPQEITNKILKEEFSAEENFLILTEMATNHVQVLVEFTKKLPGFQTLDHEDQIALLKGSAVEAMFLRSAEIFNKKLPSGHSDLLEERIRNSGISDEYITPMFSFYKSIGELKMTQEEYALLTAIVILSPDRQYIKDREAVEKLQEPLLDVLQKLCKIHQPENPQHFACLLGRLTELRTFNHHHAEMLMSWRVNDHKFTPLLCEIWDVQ
Assay: qHTS assay to identify small molecule agonists of the farnesoid-X-receptor (FXR) signaling pathway (AID 743220; active = well fitted activation curve with a large enough effect in the signal ratio in the repeat runs, not every such curve was filed as active; the % refers to the signal ratio)
Details: HEK293T FXR-UAS-bla, beta-lactamase FRET ratio, 16 h; series mostly up to 62.6 µM; activation: at the top concentration
In short: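 FXR-UAS-bla HEK 293T cells carrying a UAS-driven beta-lactamase reporter were plated for 5 h at 37C/5% CO2, then exposed to DMSO-dissolved Tox21 10K compounds for 16 h at 37C. A LiveBLAzer B/G FRET substrate was loaded for 2 h at room temperature before fluorescence reading.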
For CN(C)CCC=C1c2ccccc2CCc2ccccc21, the outcome was “inactive”.
With NC=O the outcome was “inactive”.
For O=CCc1ccccc1, the outcome was “inactive”.
In the case of CCC(C)(O)CCCC(C)C (configuration not stated), the outcome is reported as “inactive”.
For O=P(O)(O)O, the outcome was “inactive”.
In the case of CCCCNS(=O)(=O)c1ccccc1, the outcome is reported as “inactive”.
In the case of Nc1ncnc2nc[nH]c12, the outcome is reported as “inactive”.
In the case of CC(C)OC=O, the outcome is reported as “inactive”.
With Cc1c(OCC(F)(F)F)ccnc1CS(=O)c1nc2ccccc2[nH]1 (configuration not stated) the outcome was “inactive”.
For CC(C)OC(=O)C(C)(C)Oc1ccc(C(=O)c2ccc(Cl)cc2)cc1, the “activation” value was 4.08% (inactive).
In the case of c1ccc2c(c1)c1cccc3ccc4cccc2c4c31, the “activation” value is reported as -1.39% (inactive).
In the case of O=CCCCC=O, the outcome is reported as “inactive”.
In the case of COC(C)COC(C)COC(C)CO (configuration not stated), the outcome is reported as “inactive”.
With CC(C)Oc1ccc2c(=O)c(-c3ccccc3)coc2c1 the outcome was “inactive”.
With O=C(/C=C/C=C/c1ccc2c(c1)OCO2)N1CCCCC1 the outcome was “inactive”.
With CN1C(C(=O)Nc2ccccn2)=C(O)c2ccccc2S1(=O)=O the outcome was “inactive”.
